biological target: NDE1; assay: pooled miR-30 sensor sort-seq; sequence = guide strand; settings: shRNA
Note: reference of the scale not given here.

Point of comparison: TTCTCGGAGTTCCTCTTGCGTA, sensor-assay potency score (higher = more potent) -1.4. Against it:
- TTTTCGGACAGGAGGTCTCTGT — higher, -0.635
- TCTCTGAACAGATTCCAGGAGA — higher, -0.696
- TCTTCGAGAGACATGATCGTGG — higher, -0.394
- TTGATTTGGACAACCAGCGGCA — higher, -0.226
- TTTGCTTGCTCCAGCTCTCTGA — higher, -0.321
- TTCAATTTGTTGCAGCTGCGTC — higher, -0.561
- TTCAGCTTCATATTCTCGGCTT — higher, 0.137
- TTGCTTGCTCCAGCTCTCTGAT — higher, -1.21
- TTAAACTTGAGCTGGGTCCTCG — higher, -0.477
- TCTGTTTGTAGGTCATCGCCAG — higher, -0.347

biological target: NDUFA7; assay: as above; settings: shRNA

Point of comparison: TTCGCTTGGAGATCTCCTGGTA, sensor-assay potency score (higher = more potent) 0.453. Against it:
- ATTGTTGGAGAGCTTGTGGCTA — lower, -0.402
- AGGAGCTGGAGTCACCGCCTTC — lower, -1.6
- TAGCGTAGCTGCAGCTTCCCCT — lower, -0.864
- TCGCTTGGAGATCTCCTGGTAG — lower, -0.223
- TCTCAGTGGCAGCTACAGCAGA — lower, -0.927
- TTGTTGGAGAGCTTGTGGCTAG — lower, -0.163
- TTGTGGCTAGGACCCACAGGGA — lower, -1.83
- TAAAACTAGAAGTGATACCTGA — lower, 0.222
- TCTCCTGGTAGCGTAGCTGCAG — lower, -1.09
- AATTAGGTCACATTCTCCCTGG — lower, -0.0171
- TACAGCAGAGCTCTCTGCTGGC — lower, -0.355

biological target: NDUFA9; assay: as above; settings: shRNA

Point of comparison: TTGATGACCACATTGCTGTGTT, sensor-assay potency score (higher = more potent) 0.542. Against it:
- TGACTGAGGAACGTCCACCTTT — lower, -0.755
- TTATTTCAAAGACTCTTGCTAC — lower, -0.0759
- TTAAGGAATCTATCCTCTCTTC — lower, -0.535
- TTCAACTCCAGCTTCCTTGGAC — lower, 0.368
- TATAGGACCAAACCGATGCATA — lower, -1.43
- TACTTTCTCTCCAACAGCCTTA — lower, 0.0635
- TAGAATCTTTATCTCTCGCGTC — lower, -0.0518
- TTAACTGCATTAACAATTCCTT — lower, -0.73
- TGTGTTGTACTACTCGTCGGAT — lower, -0.517
- TTTAACTGTCTTCCAGCCCAAG — lower, -1.24
- TTGCTGTGTTGTACTACTCGTC — lower, -0.266

biological target: NDUFAB1; assay: as above; settings: shRNA

Point of comparison: TAATCTACAATTTCTTGTGGAC, sensor-assay potency score (higher = more potent) -0.35. Against it:
- TACAATTTCTTGTGGACACATT — lower, -0.835
- AAGTCCATCAGAATCACTCTGT — higher, 0.545

— the OligoGym collection
